Screening results deposited in PubChem by National Center for Advancing Translational Sciences (NCATS).
HepG2 tox = qHTS for Inhibitors of TGF-b: Cytotox Counterscreen; HepG2 CAGA-GFP viability, ATP luminescence, 18 h; Potency, µM (series often up to 46.1 µM), inactives show at the highest dose activity change, negative = cytotoxicity, most hits filed as cytotoxic; 0.76% of 410,000 active; AID 588856, 2011
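HepG2 CAGA-GFP cells (1000/well, DMEM with 1% FBS) received compound, then TGF-beta at 500 pg/mL final, and were incubated 18 hours at 37 degrees C. Viability was read by CellTiter-Glo luminescence. Media-only wells were set as complete cell-killing and DMSO as no toxicity.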
DT40 TDP1 no CPT = qHTS for Inhibitors of human tyrosyl-DNA phosphodiesterase 1 (TDP1): qHTS in cells in absence of CPT; DT40 Tdp1-/- hTDP1 cells, no CPT, ATP luminescence, 48 h; Potency, µM (highest dose often 46.2 µM), for inactives: at the top dose activity change, negative = growth inhibition, most hits filed as inhibitors; 15% of 420,000 active; AID 686978, 2013; also: % is scaled to controls: 0 for no effect and ±100 for the full control effect; nearly all actives have a fitted effect of over 55% in size
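DT40 Tdp1-/-;hTDP1 cells, no CPT (DMSO vehicle only), 400 cells/well; compounds pin-transferred; ≥48 hr, 37 °C; CellTiter-Glo 30 min RT dark, luminescence read.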
HT1080 IDH1KD tx = qHTS for induction of synthetic lethality in tumor cells producing 2HG: qHTS for the HT-1080-IDH1KD cell line; 2% of 360,000 active; Potency, µM (series often up to 46.1 µM), for the others: at the top dose activity, negative = toxicity, hits mostly cytotoxic; HT-1080 IDH1 knockdown viability, ATP luminescence, 48 h;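 also: 0% = DMSO wells and -100% = cell-free medium wells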
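HT-1080-IDH1KD cells (IDH1 knocked down), 750/well in RPMI with 5% FBS, treated with compound 48 h at 37 degrees C. Viability by CellTiter-Glo luminescence, normalised to DMSO and no-cell wells; concentration-response curves classed.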
HT1080-NT tox = qHTS for induction of synthetic lethality in tumor cells producing 2HG: qHTS for the HT-1080-NT fibrosarcoma cell line; 1.6% of 360,000 active; Potency, µM (top dose mostly 46.1 µM), for the others: at the top dose activity, negative = less viability, hits mostly cytotoxic; AID 686970, 2013; HT-1080-NT fibrosarcoma viability, CellTiter-Glo ATP luminescence, 48 h;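 also: NT is the 2HG producing partner of a matched IDH1 knockdown line; 0% = DMSO-treated cells and -100% = media-only wells without cells; nearly all actives have a fitted effect of over 55% in size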
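Compounds were tested in concentration-response format on HT-1080-NT cells for 48 hours at 37 degrees C. Cell viability came from CellTiter-Glo luminescence; curves were classified by r2, response magnitude and activity.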
TGFb SMAD3 inh = qHTS for Inhibitors of TGF-b; HepG2 CAGA-GFP TGF-b/SMAD3 reporter, GFP fluorescence, 18 h; TGF-beta stimulated, 500 pg/mL final; Potency, µM (doses to about 46.1 µM), without a hit: top-dose activity, negative = inhibition, most hits filed as inhibitors; 1.2% of 410,000 active; also: % is scaled to controls: 0 for no effect and ±100 for the full control effect; nearly all actives have a fitted effect of over 65% in size
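Smad-responsive CAGA-GFP expression was quantified in HEPG2 cells exposed to compounds and 500 pg/mL final TGF-beta for 18 h at 37 degrees C; unstimulated wells defined full inhibition.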
TDP1 cell CPT = qHTS for Inhibitors of human tyrosyl-DNA phosphodiesterase 1 (TDP1): qHTS in cells in presence of CPT. AID 686979, 2013. Potency, µM (highest dose often 46.2 µM), for the others: at the top dose activity change, negative = growth inhibition, actives largely listed as inhibitors. chicken DT40 Tdp1-/-;hTDP1 cells + 20 nM CPT, ATP luminescence, 48 h. 12% of 420,000 active; also: % is scaled to controls: 0 for no effect and ±100 for the full control effect; nearly all actives have a fitted effect of over 55% in size
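Chicken DT40 Tdp1-/- cells complemented with human TDP1, 400 cells/well, exposed to compounds plus 20 nM camptothecin for at least 48 h at 37 C; viability read as ATP content by CellTiter-Glo luminescence.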
* = called active by the depositor; u = inconclusive; x = no result given. The list is not random: actives were taken first. Their share in the collection is about 17%. Calls follow the shape of the dose curve; as a rule, active = well fitted curve in the direction sought with a large enough effect; inconclusive = small, poorly fitted or top-dose-only effect, or another doubt; inactive = no such curve, though single readings can be large; an effect the other way counts as inactive or inconclusive. Potency is read from the fitted curve at half-maximal effect.

SMILES	HepG2 tox	DT40 TDP1 no CPT	HT1080 IDH1KD tx	HT1080-NT tox	TGFb SMAD3 inh	TDP1 cell CPT
COc1ccccc1CN(Cc1cc2cc3c(cc2[nH]c1=O)OCCO3)Cc1nnnn1Cc1ccco1	9%	u	2%	-12%	-1%	26µM*
Cc1nnsc1C(=O)NC1CCCc2c1cnn2-c1ccccc1F (configuration not stated)	-66%	18µM*	-11%	u	7%	10µM*
Cc1cc(NC(=O)c2cc3n(n2)C(C(F)(F)F)CC(c2ccco2)N3)n(-c2ccccc2)n1 (configuration not stated)	-46%	15µM*	-27%	-22%	18%	u
NC(c1csc(Nc2ccc(C(=O)NCCO)cc2)n1)C1CCCCC1 (configuration not stated)	-23%	6.5µM*	-13%	-14%	-3%	10µM*
CC1(C(=O)NCc2ccccc2)Cc2c(-c3cccc(C(N)=O)c3)ccnc2O1 (configuration not stated)	0%	2.3µM*	u	u	23%	3.3µM*
CCn1c(=O)n(CC)c2cc(N3CCCC3)c(NC(=O)c3cc(Cl)ccc3OC)cc21	-2%	21µM*	1%	15%	3%	16µM*
CC(NC(=O)c1ccccc1)C(=O)NC1=NCCS1 (configuration not stated)	1%	0%	1%	-4%	-22%	-1%
COc1ccc(-c2oc(NC(=O)CCl)c(C#N)c2-c2ccc(OC)cc2)cc1	13µM*	5.2µM*	u	u	-18%	6.5µM*
CCOc1ccccc1CNC(=O)c1ccc(NC(=O)N2CCSc3ncccc32)cc1	9%	15µM*	x	x	-28%	21µM*
O=S1(=O)N[C@@H](Cc2ccccc2)COc2cccc(N3CCSCC3)c21	x	u	2%	-3%	x	-18%
COc1ccc(CNc2nc3ccccc3n2C(C)C)c(O)c1	-10%	u	-8%	-4%	-12%	u
Cc1cc(C)nc(SCC(=O)c2ccc(O)c(O)c2)n1	-11%	u	-13%	-6%	1%	u
CCCCNC(=O)c1sc2ncccc2c1-n1cccc1	-2%	-28%	x	x	6%	12µM*
Cc1ccc(-c2csc(NC(=O)CCNC(=O)c3ccccc3Cl)n2)cc1	-21%	u	-18%	-10%	u	u
O=C(/C=C/c1cn(CC(O)CN2CCCCC2)c2ccccc12)c1cccs1 (configuration not stated)	-44%	16µM*	u	u	0%	u
COC(=O)c1c(NC(=O)COC(=O)[C@@H](NS(=O)(=O)c2cccc(Cl)c2)C(C)C)sc2c1CCC2	4%	u	-4%	-2%	u	u
CCn1c2ccccc2c2nn(C)c(=N)nc21	-18%	18µM*	-5%	-11%	-5%	15µM*
CN(C)c1ccc(N=Cc2nc(-c3ccccc3)oc2OC(=O)c2ccccc2)cc1	-15%	23µM*	10%	20%	2%	18µM*
Nc1ncc(S(=O)(=O)NCc2cccc(Cl)c2)cn1	-6%	-21%	x	x	0%	-23%
CCc1c(C)c(C#N)c2[nH]c3ccccc3n2c1=S	-35%	12µM*	u	u	u	12µM*
COc1cccc(CNc2nc3cc(-c4ccccc4)sc3c(=O)n2C)c1	-15%	u	-20%	u	u	u
O=C(NNC(=O)c1ccc(F)c(S(=O)(=O)N2CCOCC2)c1)c1ccc(Br)cc1	2%	-25%	2%	1%	-9%	u
O=C1CC(Sc2nnnn2C2CCCCC2)C(=O)N1c1ccccc1 (configuration not stated)	-82%	4.1µM*	5µM*	u	u	2.9µM*
CCCCCNS(=O)(=O)c1cc2c3c(c1)CCC(=O)N3CCC2	-11%	-18%	3%	0%	-3%	u
Nc1ccc(-c2ccc(N)c([N+](=O)[O-])c2)cc1[N+](=O)[O-]	1%	u	-4%	0%	0%	-10%
SMILES	HepG2 tox	DT40 TDP1 no CPT	HT1080 IDH1KD tx	HT1080-NT tox	TGFb SMAD3 inh	TDP1 cell CPT
CN(C)CC(O)COC(c1ccccc1)c1ccccc1 (configuration not stated)	-15%	-11%	0%	-3%	3%	-9%
CC(C(=O)NC1CCCC1)n1c(C2CC2)nc2ccccc21 (configuration not stated)	x	0%	23%	25%	x	-21%
Cc1ccc(-n2ncc(C(=O)NCc3ccccc3)c2C2CCN(C(=O)OC(C)(C)C)CC2)cc1	-31%	u	x	x	u	21µM*
COc1ccc(OC)c(CNC(=O)c2nn(C)c3c2CS(=O)(=O)c2ccccc2-3)c1	2%	-19%	11%	6%	9%	4%
CC1=NN(c2ccccc2)C(=O)C1C(=S)SC1CC(=O)NC1=O (configuration not stated)	-30%	29µM*	-13%	-2%	-21%	u
Cc1nc2ccn(Cc3cccs3)c(=O)c2cc1C(=O)NCc1ccc(Br)cc1	-44%	u	x	x	u	u
Cc1cc(O)ccc1Nc1cc(-c2cccc(N)c2)ncn1	7%	-22%	17%	9%	-5%	-16%
C=C1C=C(C(F)F)n2ncc(C(=O)NCc3ccc(OC)cc3)c2N1	6%	u	x	x	23%	11µM*
